G9a inh: inhibitors of human histone lysine methyltransferase G9a | 8.8% of 350,000 active | Potency, µM (titrated, usually from 102 µM), actives largely listed as inhibitors | Q96KQ7 | G9a H3K9 monomethylation, AlphaScreen, 2 h; further: nearly all actives have a fitted effect of over 75% in size
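Using a bead-based AlphaScreen, monomethylated H3K9 product from 2 h room-temperature reactions (G9a 20 nM, peptide 500 nM, SAM 20 uM) was detected with 0.5 ug/mL rabbit anti-H3K9me1 antibody.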
BAZ2B inh: BAZ2B (human) inhibition; Q9UIF8; AlphaScreen BAZ2B-H3K14Ac peptide displacement; Potency, µM (doses to about 114 µM), usual class: inhibitors; 4.4% of 360,000 active; further: nearly all actives have a fitted effect of over 60% in size
Target sequence (Q9UIF8 whole entry, looked up): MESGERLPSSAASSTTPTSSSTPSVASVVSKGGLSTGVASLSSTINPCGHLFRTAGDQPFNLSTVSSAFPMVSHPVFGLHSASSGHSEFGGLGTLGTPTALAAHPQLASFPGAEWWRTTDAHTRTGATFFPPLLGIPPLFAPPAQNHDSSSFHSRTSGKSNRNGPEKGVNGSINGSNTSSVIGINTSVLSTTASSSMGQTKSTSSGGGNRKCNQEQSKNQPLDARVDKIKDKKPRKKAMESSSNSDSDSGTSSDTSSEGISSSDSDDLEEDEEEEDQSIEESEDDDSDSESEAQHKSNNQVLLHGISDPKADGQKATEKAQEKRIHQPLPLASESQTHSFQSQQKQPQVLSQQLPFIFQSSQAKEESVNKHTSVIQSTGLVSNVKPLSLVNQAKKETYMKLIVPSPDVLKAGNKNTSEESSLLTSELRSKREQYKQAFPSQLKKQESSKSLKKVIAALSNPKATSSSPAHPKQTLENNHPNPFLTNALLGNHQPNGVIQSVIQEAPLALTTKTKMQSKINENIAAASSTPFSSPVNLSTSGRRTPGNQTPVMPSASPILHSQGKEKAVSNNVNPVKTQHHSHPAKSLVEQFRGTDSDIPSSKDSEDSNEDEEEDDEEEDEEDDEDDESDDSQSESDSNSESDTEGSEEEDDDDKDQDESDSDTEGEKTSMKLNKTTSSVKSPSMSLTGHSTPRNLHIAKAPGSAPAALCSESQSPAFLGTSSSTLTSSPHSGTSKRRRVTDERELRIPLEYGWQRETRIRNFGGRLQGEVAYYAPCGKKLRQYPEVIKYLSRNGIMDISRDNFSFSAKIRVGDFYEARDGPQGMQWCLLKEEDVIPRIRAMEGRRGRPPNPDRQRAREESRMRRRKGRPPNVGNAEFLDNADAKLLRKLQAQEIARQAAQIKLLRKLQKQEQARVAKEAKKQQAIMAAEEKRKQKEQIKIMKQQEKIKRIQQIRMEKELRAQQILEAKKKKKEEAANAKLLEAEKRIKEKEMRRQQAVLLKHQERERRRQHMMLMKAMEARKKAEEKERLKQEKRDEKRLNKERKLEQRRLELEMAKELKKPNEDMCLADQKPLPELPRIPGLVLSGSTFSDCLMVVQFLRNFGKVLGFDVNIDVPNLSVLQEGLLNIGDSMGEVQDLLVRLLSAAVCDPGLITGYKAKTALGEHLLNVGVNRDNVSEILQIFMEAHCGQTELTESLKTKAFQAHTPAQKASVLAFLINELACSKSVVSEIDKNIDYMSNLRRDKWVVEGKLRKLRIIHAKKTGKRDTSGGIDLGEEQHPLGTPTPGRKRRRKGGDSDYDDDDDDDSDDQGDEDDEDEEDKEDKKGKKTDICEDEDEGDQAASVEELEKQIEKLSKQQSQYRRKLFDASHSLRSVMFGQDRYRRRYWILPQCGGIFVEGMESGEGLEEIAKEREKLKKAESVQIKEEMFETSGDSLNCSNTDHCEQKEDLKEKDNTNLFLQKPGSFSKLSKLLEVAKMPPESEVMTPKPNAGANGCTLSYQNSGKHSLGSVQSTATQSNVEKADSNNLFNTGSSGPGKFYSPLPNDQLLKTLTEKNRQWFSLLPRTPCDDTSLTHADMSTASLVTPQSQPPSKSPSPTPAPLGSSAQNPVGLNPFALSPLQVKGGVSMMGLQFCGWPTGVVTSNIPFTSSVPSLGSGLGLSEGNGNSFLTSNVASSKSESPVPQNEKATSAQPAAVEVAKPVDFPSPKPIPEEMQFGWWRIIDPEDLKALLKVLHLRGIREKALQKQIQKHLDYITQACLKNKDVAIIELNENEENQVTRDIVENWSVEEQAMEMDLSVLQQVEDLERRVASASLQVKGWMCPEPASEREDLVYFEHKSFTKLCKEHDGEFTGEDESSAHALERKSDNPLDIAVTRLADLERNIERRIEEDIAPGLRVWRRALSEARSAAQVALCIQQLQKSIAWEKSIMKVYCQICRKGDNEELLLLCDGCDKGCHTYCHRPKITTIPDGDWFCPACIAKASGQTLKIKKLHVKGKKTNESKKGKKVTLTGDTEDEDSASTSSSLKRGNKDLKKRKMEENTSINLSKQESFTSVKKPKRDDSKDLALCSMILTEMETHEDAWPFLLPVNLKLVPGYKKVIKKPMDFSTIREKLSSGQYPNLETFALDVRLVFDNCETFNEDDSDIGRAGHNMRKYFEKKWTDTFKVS
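BAZ2B (50 nM) with biotin-H3(5-23)K14Ac peptide (50 nM) in PBS pH 7.4, 0.01% Tween-20, preformed 30 min, then compound 30 min at room temperature; top concentration 110uM. AlphaScreen streptavidin donor/nickel chelate acceptor beads (10 ug/mL final), 20 min dark, signal read.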
Six1-Eya2 inh: blocks human Six1 binding to Eya2. AlphaScreen GST-Six1/His-Eya2 binding, biochemical; hits give low values. activity change, % (concentration not given with the values). Q15475+O00167. 0.56% of 360,000 active. AID 651725; in the data active means activity change below about -65%; inconclusive means mostly about -30% to -63%
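Compounds are tested against tagged Six1 and Eya2 proteins bridged by glutathione donor and nickel acceptor beads; after a one-hour incubation at 37 °C without light, AlphaScreen emission is recorded.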
JMJD2A Tudor inh: JMJD2A Tudor domain (human) inhibition | O75164 | AlphaScreen JMJD2A-Tudor / H3K4me3 peptide binding | Potency, µM (top dose mostly 114 µM), actives largely listed as inhibitors | 4.4% of 390,000 active; further: nearly all actives have a fitted effect of over 50% in size
CtBP-E1A blk: inhibitors of CtBP/E1A interaction; AlphaScreen GST-E1A/His-CtBP binding, 1536-well; hits give low values; activity change, % (no concentration beside the values); 0.49% of 340,000 active; AID 651724; in the data active means activity change below about -65%; inconclusive means mostly about -30% to -63%
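Steps: dispense buffer (Tris pH 8.0, NaCl 300 mM, TCEP 1 mM, BSA, Tween 20); add 5X protein mix (GST-E1A, His-CtBP, 125 nM each); pin 23 nL compound; 2 h at 37 °C, dark; add 5X beads (50 ug/mL); 1 h; read.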
HP1b binding inh: inhibitors of HP1-beta chromodomain binding to methylated histone tails. P83916. AlphaScreen HP1-beta / biotin-H3K9me3 peptide binding. Potency, µM (series often up to 114 µM), most hits filed as inhibitors. 0.56% of 390,000 active; further: nearly all actives have a fitted effect of over 70% in size
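HP1-beta protein (50 nM final) preincubated 30 min at room temperature with biotinylated H3(1-18)K9me3 peptide (50 nM) in PBS pH 7.4, 0.01% Tween-20, then compound added for 30 min. AlphaScreen streptavidin donor/nickel chelate acceptor beads (10 ug/mL final), 30 min dark, luminescence read.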
Each line names hits and unclear results; the compound was inactive in the other large screens. The list is not random: actives were taken first. Their share in the collection is about 10%. Unless noted, the call rests on the fitted dose curve; in most records, active means well fitted inhibition curve with a large enough effect; inconclusive means small, poorly fitted or top-dose-only effect; inactive means no such curve, though single readings can be large or run the other way.

CCCCNCCOCCOc1ccc(Cl)cc1Br	G9a inh 7.9µM, BAZ2B inh 79µM, JMJD2A Tudor inh 4.5µM
C#CCOCCOCCOCCNc1nc(N2CCN(C(=O)[C@H](CCCCN)n3cc([C@@H](N)[C@H](C)CC)nn3)CC2)nc(N2CCN(C(=O)[C@H](CCC(=O)O)n3cc([C@@H](N)CCSC)nn3)CC2)n1	JMJD2A Tudor inh 79µM (no result: G9a inh, BAZ2B inh)
[O-][n+]1ccccc1/C=C/c1ccccc1	none (no result: G9a inh, BAZ2B inh)
COc1ccc(CNC(=O)COC(=O)c2cc(-c3ccco3)nc3ccccc23)cc1	G9a inh 10µM, BAZ2B inh 50µM (no result: Six1-Eya2 inh, JMJD2A Tudor inh, CtBP-E1A blk, HP1b binding inh)
O=C1CCC(C(=O)Nc2ccccc2N2CCCC2)=NN1	BAZ2B inh inconclusive, JMJD2A Tudor inh inconclusive
CCOC(=O)c1ccc(NC(=O)CSc2nccn2C)cc1	G9a inh inconclusive, BAZ2B inh inconclusive
Cc1cccc(-c2nnc(SCC(=O)Nc3ncccn3)n2C)c1	none
O=C(Nc1cccc(-c2nc3cccnc3s2)c1)C1c2ccccc2Oc2ccccc21	G9a inh inconclusive, BAZ2B inh 79µM, JMJD2A Tudor inh inconclusive
COc1cc(CNC2CCCCC2OC)cc(OC)c1 (stereo not given)	G9a inh inconclusive, BAZ2B inh 56.2µM, JMJD2A Tudor inh 5.62µM, HP1b binding inh inconclusive (no result: CtBP-E1A blk)
CC1CCc2[nH]c3ccc(C(=O)N(C)CC(=O)Nc4ccccc4Cl)cc3c2C1 (stereo not given)	G9a inh 50.1µM, BAZ2B inh inconclusive, JMJD2A Tudor inh inconclusive
COc1cc(/C=C2\SC(=O)N(CCN)C2=O)ccc1OS(=O)(=O)c1cc(C)ccc1C	G9a inh 28µM, BAZ2B inh inconclusive, JMJD2A Tudor inh 28µM, HP1b binding inh inconclusive
CCOC(=O)c1ccc(-n2c(CCC(=O)O)ccc2-c2ccc(F)cc2)cc1	G9a inh 44.7µM (no result: CtBP-E1A blk)
NC[C@@H]1O[C@H](C23CC4CC(CC(C4)C2)C3)Cc2c1ccc(O)c2O	G9a inh 15.8µM, BAZ2B inh inconclusive, JMJD2A Tudor inh inconclusive, CtBP-E1A blk inconclusive
CCN1CCN(C(=O)c2ccc3c(c2)N(Cc2cccc(F)c2)C(=O)c2ccccc2S3)CC1	G9a inh inconclusive, JMJD2A Tudor inh 79µM (no result: Six1-Eya2 inh, CtBP-E1A blk)
COc1cc(CNC(=O)OC2CC3CC2[C@H]2CCCCN2C3=O)cc(OC)c1 (stereo not given in full)	none (no result: G9a inh, BAZ2B inh, JMJD2A Tudor inh, HP1b binding inh)
Cc1c(NC(=O)C(C)OC(=O)c2cccc([N+](=O)[O-])c2)c(=O)n(-c2ccccc2)n1C (stereo not given)	none
Cc1nn(CCO)c2ncc(C(=O)c3cc(Cl)ccc3O)cc12	none
COc1ccc(N2CCN(C(=O)c3sc4nc(-c5ccc(F)cc5)cn4c3C)CC2)cc1	G9a inh inconclusive
C#CCOCCOCCOCCNc1nc(N2CCN(C(=O)[C@H](CCC(=O)O)n3cc(C(N)CO)nn3)CC2)nc(N2CCN(C(=O)[C@H](CCC(=O)O)n3cc(C(N)[C@H](C)CC)nn3)CC2)n1 (stereo not given in full)	BAZ2B inh 35µM, JMJD2A Tudor inh 35µM, CtBP-E1A blk inconclusive
C=CCn1c(SCC(=O)c2ccccc2)nnc1-c1ccc2c(c1)OCO2	G9a inh 20µM, BAZ2B inh inconclusive, JMJD2A Tudor inh 35.5µM
Cn1c(C(=O)NCCN2CCOCC2)cc2c(=O)n(C)c3ccccc3c21	G9a inh inconclusive
Cc1ccc(O)c(C(=O)/C=C/c2ccc3c(c2)OCCCO3)c1	G9a inh 7.1µM, BAZ2B inh 28µM, JMJD2A Tudor inh 16µM, HP1b binding inh inconclusive
CCOC(=O)CS(=O)(=O)c1nc(-c2ccccc2)cc(C(F)(F)F)n1	G9a inh 35.5µM
CSc1cccc(NC(=O)c2[nH]c(C)c(C(C)=O)c2C)c1	G9a inh inconclusive, BAZ2B inh 50.1µM, CtBP-E1A blk inconclusive, HP1b binding inh inconclusive
COc1ccc(C(=O)N2CCN(c3ccccc3OC)CC2)cc1	G9a inh inconclusive
CC(C)(/C=N/O)/[N+]([O-])=C/c1ccccc1	G9a inh 50µM
CC(=O)c1ccc(NC(=O)c2c3c(nc4ccccc24)C(=O)N(C2CCCCC2)C3)cc1	none (no result: Six1-Eya2 inh, CtBP-E1A blk)
CCC(C)c1ccc(NC(=O)c2cccnc2)cc1 (stereo not given)	none
O=C(COc1cc2oc(=O)c3c(c2cc1Cl)CCC3)NCCCn1ccnc1	Six1-Eya2 inh inconclusive (no result: CtBP-E1A blk)
CCOc1ccc(C(=O)NCCCn2ccnc2)cc1	none
CC(=O)c1ccc(OCC(O)CN2CCN(c3ccc(F)cc3)CC2)cc1 (stereo not given)	G9a inh inconclusive, BAZ2B inh inconclusive
Cc1ccc(-c2ccc(CCC(=O)O)n2-c2cccc(C(=O)O)c2)cc1	G9a inh 44.7µM
Clc1cccc(OCCN2CCCC2)c1	G9a inh inconclusive
Cc1cc(N(CCO)CCO)nc(-n2nc(C)cc2C)n1	G9a inh 40µM, JMJD2A Tudor inh inconclusive
O=C(O)CCc1ccc(-c2ccccc2)n1-c1cccc(O)c1	G9a inh inconclusive, JMJD2A Tudor inh inconclusive
Oc1ccc(-c2csc(Nc3ccc4c(c3)OCO4)n2)c(O)c1	JMJD2A Tudor inh 56.2µM, HP1b binding inh inconclusive (no result: G9a inh, BAZ2B inh, CtBP-E1A blk)
COC(=O)c1ccc(NC(=O)C(=O)NCCc2sc(-c3cccc(F)c3)nc2C)cc1	none (no result: Six1-Eya2 inh, CtBP-E1A blk)
O=C(O)c1cccc(Cl)n1	G9a inh 40µM
Cc1ccc(CN2CCN(/N=C/c3ccc(C(=O)O)cc3)CC2)cc1	G9a inh 7.9µM
COc1ccc(-c2nnc(SCC(=O)c3ccc([N+](=O)[O-])cc3)o2)cc1OC	none (no result: Six1-Eya2 inh, CtBP-E1A blk)
Cc1ccc(C(=O)CCS(=O)(=O)c2ccc(F)cc2)cc1	G9a inh 32µM
COC(=O)c1ccc(CSC2=NC[C@@H]3[C@@H]4C(=O)N(Cc5ccccc5)C(=O)[C@@H]4[C@](Cc4ccccc4)(C(=O)OC)N23)cc1	JMJD2A Tudor inh 79µM (no result: G9a inh, BAZ2B inh)
Cc1ccc2oc(=O)c3cnn(CC(=O)Nc4cccc(C(F)(F)F)c4)c3c2c1	none (no result: Six1-Eya2 inh, CtBP-E1A blk)
CCc1cc2c(cc3c(=O)n(CC(=O)NC4CCCCC4)nc(CC)n32)s1	G9a inh inconclusive (no result: Six1-Eya2 inh, CtBP-E1A blk)
C=CCC1Cc2c(Br)cccc2C(CC=C)N1 (stereo not given)	G9a inh inconclusive
N#CCc1c(C#N)c(N)nc(N2CCN(c3ccc(F)cc3)CC2)c1C#N	G9a inh 50µM, JMJD2A Tudor inh inconclusive
N#C/C(=C/C1=C(N2CCOCC2)C(=C/c2cccc([N+](=O)[O-])c2)/CC1)C(=O)Nc1ccccc1F	JMJD2A Tudor inh inconclusive, HP1b binding inh inconclusive (no result: G9a inh, BAZ2B inh)
O=C(Cc1cn2ccsc2n1)NCc1ccccc1	BAZ2B inh 79µM
C[C@@H]1CN([C@H](C)CO)C(=O)CCCn2nncc2CO[C@H]1CN(C)C(=O)NC1CCCCC1	none (no result: G9a inh, BAZ2B inh, JMJD2A Tudor inh, HP1b binding inh)
COc1ccc(NC(=O)CN(C)C(=O)Cn2cnc3c2c(=O)n(C)c(=O)n3C)cc1	none
Cc1ccc(N2C(=O)C3C(C2=O)C(C(=O)c2ccc(Cl)cc2)N2CCCC32)cc1 (stereo not given)	G9a inh inconclusive, BAZ2B inh inconclusive
COC(=O)c1ccc(NC(=O)C2CCN(C(=O)c3cc(OC)c(OC)c(OC)c3)CC2)cc1	G9a inh 10µM, JMJD2A Tudor inh 45µM
NC(=O)c1ccc(NC(=O)CNCc2ccccc2Cl)cc1	none
Cc1ccc(S(=O)(=O)NCc2ccco2)cc1C(N)=O	JMJD2A Tudor inh 25µM
CC(=O)Nc1cccc(C(=O)O)n1	G9a inh 8.9µM, BAZ2B inh 22µM, Six1-Eya2 inh inconclusive, JMJD2A Tudor inh inconclusive
O=[N+]([O-])c1cccc(CN2CCC(Cc3ccccc3)CC2)c1	G9a inh 35µM, BAZ2B inh 50µM, JMJD2A Tudor inh 1.6µM, HP1b binding inh inconclusive
